For assay [1], the target named is High affinity nerve growth factor receptor (Homo sapiens) (UniProt P04629). Conditions: at 1 µM.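 Note: each value is the mean percent inhibition of TRKA.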
The target of assay [2] is BDNF/NT-3 growth factors receptor (Homo sapiens) (UniProt Q16620). Conditions: at 0.1 µM.
The target is the same in assay [3]. Conditions: at 1 µM.
The target in assay [4] is NT-3 growth factor receptor (Homo sapiens) (UniProt Q16288). As to conditions: at 0.1 µM.
For assay [5] the target is unchanged. As to conditions: at 1 µM.
Assay [6] has as its target T1, Tyrosine-protein kinase TXK (Homo sapiens) (UniProt P42681).
T1 sequence (whole entry): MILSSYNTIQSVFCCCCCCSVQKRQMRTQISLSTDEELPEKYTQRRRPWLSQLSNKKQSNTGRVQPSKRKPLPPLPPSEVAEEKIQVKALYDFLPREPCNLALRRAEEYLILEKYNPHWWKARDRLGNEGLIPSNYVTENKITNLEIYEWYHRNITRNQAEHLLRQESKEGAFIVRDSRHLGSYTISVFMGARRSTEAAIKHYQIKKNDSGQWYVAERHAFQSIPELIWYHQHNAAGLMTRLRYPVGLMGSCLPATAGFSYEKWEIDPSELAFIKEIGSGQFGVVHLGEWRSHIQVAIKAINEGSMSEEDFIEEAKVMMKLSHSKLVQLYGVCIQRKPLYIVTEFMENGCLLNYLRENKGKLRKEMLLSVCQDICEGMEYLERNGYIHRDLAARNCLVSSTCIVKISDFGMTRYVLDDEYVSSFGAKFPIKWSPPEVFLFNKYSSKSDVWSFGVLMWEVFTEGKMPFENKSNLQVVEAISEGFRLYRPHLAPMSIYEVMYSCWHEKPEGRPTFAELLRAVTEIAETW
As to conditions: at 0.1 µM.

Assay [7] deals with T1, Tyrosine-protein kinase TXK (Homo sapiens). Conditions: at 1 µM.
Assay [8] concerns the target Non-receptor tyrosine-protein kinase TYK2 (Homo sapiens) (UniProt P29597). As to conditions: at 0.1 µM.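 Note: each value is a mean of the inhibition readings.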
Assay [9] has as its target T2, Dual specificity protein kinase TTK (Homo sapiens) (UniProt P33981).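 Note: reported figures are mean TTK inhibition at 1 µM.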
T2 sequence (whole entry): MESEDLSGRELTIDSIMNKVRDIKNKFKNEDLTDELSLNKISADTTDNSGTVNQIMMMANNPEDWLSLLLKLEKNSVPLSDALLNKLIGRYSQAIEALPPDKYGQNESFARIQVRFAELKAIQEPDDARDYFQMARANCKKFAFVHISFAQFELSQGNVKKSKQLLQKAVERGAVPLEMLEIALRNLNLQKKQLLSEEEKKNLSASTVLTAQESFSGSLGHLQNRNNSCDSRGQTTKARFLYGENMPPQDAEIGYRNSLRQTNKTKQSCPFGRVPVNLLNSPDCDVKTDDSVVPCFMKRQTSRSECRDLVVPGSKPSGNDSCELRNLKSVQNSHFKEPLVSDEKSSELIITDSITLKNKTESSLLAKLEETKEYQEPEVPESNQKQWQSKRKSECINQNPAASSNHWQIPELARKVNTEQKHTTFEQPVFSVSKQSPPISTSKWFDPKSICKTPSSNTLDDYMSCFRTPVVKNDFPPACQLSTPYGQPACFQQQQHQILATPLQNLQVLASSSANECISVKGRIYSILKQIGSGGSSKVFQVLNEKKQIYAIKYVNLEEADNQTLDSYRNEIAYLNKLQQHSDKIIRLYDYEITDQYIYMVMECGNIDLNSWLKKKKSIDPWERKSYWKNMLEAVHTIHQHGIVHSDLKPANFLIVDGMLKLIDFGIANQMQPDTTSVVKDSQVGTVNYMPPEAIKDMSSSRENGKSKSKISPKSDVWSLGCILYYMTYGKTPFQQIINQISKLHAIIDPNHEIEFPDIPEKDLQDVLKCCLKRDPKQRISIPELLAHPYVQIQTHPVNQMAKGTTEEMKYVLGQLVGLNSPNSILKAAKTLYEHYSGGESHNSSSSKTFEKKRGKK
As to conditions: at 1 µM.

Assay [10] addresses T3, Aurora kinase A (Homo sapiens) (UniProt O14965).
T3 sequence (whole entry): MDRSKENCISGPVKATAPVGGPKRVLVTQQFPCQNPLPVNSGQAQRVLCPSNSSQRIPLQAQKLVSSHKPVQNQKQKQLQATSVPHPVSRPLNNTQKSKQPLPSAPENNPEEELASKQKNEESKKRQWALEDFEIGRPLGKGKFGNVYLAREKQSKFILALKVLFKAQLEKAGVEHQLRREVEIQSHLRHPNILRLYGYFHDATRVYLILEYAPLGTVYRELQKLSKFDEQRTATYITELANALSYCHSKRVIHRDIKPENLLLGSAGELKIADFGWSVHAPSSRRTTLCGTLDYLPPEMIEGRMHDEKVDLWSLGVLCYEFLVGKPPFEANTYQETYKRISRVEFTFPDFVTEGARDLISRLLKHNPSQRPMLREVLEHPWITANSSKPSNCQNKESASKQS
Conditions: at 0.1 µM.

The target in assay [11] is T3, Aurora kinase A (Homo sapiens). As to conditions: at 1 µM.
Assay [12] addresses Aurora kinase B (Homo sapiens) (UniProt Q96GD4). Conditions: at 0.1 µM.
For assay [13] the target is unchanged. Conditions: at 1 µM.
Assay [14] concerns the target T4, Aurora kinase C (Homo sapiens) (UniProt Q9UQB9).
T4 sequence (whole entry): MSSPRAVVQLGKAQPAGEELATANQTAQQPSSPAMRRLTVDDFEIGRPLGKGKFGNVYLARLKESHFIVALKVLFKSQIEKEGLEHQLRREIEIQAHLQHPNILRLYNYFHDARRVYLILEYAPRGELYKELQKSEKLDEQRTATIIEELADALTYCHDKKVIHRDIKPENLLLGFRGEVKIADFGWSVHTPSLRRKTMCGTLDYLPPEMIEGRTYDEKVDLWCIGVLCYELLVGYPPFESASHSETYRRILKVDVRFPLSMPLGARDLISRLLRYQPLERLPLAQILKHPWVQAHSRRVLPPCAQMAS
Conditions: at 0.1 µM.

Assay [15] concerns the target T4, Aurora kinase C (Homo sapiens). As to conditions: at 1 µM.
The target in assay [16] is Serine/threonine-protein kinase 10 (Homo sapiens) (UniProt O94804). Conditions: at 0.1 µM.
Sequence of Serine/threonine-protein kinase 10 (Homo sapiens) (O94804 whole entry, looked up): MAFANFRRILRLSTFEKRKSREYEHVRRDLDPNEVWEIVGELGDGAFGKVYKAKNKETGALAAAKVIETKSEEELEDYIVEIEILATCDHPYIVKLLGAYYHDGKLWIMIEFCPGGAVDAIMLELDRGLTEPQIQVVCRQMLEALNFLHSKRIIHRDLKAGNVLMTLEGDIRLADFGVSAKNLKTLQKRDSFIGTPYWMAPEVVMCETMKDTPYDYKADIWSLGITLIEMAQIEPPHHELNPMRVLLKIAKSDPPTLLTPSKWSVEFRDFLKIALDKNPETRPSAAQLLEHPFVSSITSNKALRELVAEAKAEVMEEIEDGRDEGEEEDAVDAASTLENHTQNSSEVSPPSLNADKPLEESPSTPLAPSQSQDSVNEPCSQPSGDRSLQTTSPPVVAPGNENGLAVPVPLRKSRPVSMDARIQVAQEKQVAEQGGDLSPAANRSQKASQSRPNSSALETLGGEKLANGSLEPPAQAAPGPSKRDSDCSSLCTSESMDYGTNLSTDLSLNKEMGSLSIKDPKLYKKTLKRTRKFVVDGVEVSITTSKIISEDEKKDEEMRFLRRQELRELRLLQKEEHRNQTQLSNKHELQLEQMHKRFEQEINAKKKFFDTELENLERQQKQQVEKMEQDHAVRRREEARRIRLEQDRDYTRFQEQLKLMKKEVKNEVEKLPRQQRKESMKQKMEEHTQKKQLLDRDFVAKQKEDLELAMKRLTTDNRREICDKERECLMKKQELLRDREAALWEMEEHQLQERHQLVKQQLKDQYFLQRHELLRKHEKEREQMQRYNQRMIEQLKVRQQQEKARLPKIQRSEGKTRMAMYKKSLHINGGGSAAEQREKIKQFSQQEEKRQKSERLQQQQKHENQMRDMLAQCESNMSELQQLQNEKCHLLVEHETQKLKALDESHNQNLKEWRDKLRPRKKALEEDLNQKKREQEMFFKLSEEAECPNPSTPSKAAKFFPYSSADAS
Assay [17] shares this target. As to conditions: at 1 µM.
In assay [18] the target is T5, Mitogen-activated protein kinase kinase kinase kinase 2 (Homo sapiens) (UniProt Q12851).
T5 sequence (whole entry): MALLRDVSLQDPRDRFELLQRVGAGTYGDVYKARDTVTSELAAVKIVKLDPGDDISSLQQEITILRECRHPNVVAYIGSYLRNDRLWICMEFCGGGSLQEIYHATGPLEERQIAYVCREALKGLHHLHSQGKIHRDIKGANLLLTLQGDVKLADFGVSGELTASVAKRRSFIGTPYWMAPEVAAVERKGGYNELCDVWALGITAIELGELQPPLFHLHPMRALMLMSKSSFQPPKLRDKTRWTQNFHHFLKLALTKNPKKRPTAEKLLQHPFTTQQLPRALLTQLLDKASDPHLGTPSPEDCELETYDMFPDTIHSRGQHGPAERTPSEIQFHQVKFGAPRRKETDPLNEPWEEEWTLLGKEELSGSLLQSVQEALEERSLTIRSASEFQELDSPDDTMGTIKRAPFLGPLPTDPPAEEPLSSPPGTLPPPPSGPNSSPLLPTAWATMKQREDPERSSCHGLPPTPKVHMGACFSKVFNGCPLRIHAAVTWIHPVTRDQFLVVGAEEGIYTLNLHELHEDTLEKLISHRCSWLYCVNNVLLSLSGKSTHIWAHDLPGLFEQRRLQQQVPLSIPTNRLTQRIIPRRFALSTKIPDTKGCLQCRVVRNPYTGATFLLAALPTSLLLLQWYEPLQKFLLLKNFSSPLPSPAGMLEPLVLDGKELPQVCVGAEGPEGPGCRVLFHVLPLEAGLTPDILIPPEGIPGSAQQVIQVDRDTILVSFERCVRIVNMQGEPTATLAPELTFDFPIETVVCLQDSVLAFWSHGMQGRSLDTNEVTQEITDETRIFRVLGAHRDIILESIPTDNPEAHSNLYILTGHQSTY
As to conditions: at 0.1 µM.

Assay [19] has as its target T5, Mitogen-activated protein kinase kinase kinase kinase 2 (Homo sapiens). As to conditions: at 1 µM.
In assay [20] the target is Mitogen-activated protein kinase kinase kinase kinase 4 (Homo sapiens) (UniProt O95819). Conditions: at 0.1 µM.
Sequence of Mitogen-activated protein kinase kinase kinase kinase 4 (Homo sapiens) (O95819 2-1239 limits assumed): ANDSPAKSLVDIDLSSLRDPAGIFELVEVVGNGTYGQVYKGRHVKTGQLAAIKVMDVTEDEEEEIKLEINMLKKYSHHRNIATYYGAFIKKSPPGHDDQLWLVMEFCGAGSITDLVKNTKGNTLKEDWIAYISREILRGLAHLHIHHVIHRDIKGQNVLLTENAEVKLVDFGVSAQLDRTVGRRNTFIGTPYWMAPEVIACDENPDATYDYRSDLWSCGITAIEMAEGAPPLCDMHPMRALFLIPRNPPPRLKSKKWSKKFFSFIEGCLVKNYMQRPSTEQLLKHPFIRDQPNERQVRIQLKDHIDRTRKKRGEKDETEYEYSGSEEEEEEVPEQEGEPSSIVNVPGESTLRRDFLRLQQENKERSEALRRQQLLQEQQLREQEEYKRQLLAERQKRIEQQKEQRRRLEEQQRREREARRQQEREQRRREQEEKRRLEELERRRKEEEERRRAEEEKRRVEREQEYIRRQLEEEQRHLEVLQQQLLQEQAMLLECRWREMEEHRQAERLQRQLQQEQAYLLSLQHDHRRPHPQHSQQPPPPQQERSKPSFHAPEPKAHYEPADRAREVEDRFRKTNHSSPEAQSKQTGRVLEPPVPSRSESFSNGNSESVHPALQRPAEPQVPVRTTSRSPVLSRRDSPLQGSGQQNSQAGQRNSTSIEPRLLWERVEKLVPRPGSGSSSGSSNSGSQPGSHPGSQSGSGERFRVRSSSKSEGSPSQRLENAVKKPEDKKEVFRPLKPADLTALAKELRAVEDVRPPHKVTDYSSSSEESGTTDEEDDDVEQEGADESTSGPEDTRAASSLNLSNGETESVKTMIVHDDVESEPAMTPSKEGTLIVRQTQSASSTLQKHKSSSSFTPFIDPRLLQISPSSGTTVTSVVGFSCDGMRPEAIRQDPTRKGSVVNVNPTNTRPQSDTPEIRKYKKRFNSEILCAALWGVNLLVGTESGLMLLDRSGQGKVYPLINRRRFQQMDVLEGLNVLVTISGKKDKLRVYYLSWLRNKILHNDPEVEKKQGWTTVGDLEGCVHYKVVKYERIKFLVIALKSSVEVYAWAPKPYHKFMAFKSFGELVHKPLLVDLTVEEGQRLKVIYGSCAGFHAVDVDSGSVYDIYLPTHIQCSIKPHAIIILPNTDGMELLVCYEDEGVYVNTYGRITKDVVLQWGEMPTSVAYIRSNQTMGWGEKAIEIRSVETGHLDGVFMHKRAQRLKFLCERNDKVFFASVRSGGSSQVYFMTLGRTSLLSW

SMILES strings stand for the structures.

Sequence of High affinity nerve growth factor receptor (Homo sapiens) (P04629 33-796 limits assumed): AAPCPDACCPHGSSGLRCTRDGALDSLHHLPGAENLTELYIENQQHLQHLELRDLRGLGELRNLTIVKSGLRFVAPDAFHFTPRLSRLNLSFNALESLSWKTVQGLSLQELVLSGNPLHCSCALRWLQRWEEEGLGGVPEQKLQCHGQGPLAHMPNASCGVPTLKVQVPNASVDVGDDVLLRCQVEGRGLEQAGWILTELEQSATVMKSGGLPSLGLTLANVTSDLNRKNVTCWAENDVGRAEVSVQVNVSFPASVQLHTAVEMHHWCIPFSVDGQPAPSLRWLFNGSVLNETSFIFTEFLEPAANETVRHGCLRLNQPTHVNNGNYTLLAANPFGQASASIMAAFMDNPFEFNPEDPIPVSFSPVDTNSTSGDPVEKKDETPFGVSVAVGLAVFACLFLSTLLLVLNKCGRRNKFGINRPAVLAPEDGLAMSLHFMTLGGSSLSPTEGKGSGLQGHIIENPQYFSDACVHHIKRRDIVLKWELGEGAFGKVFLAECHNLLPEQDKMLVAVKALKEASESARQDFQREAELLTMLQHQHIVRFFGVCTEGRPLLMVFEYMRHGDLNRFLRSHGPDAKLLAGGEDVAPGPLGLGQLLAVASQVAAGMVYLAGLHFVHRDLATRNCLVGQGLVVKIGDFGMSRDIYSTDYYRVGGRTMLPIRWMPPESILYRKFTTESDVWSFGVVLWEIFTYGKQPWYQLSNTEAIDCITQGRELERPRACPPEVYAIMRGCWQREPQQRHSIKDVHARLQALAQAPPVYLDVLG
Sequence of Non-receptor tyrosine-protein kinase TYK2 (Homo sapiens) (P29597 whole entry): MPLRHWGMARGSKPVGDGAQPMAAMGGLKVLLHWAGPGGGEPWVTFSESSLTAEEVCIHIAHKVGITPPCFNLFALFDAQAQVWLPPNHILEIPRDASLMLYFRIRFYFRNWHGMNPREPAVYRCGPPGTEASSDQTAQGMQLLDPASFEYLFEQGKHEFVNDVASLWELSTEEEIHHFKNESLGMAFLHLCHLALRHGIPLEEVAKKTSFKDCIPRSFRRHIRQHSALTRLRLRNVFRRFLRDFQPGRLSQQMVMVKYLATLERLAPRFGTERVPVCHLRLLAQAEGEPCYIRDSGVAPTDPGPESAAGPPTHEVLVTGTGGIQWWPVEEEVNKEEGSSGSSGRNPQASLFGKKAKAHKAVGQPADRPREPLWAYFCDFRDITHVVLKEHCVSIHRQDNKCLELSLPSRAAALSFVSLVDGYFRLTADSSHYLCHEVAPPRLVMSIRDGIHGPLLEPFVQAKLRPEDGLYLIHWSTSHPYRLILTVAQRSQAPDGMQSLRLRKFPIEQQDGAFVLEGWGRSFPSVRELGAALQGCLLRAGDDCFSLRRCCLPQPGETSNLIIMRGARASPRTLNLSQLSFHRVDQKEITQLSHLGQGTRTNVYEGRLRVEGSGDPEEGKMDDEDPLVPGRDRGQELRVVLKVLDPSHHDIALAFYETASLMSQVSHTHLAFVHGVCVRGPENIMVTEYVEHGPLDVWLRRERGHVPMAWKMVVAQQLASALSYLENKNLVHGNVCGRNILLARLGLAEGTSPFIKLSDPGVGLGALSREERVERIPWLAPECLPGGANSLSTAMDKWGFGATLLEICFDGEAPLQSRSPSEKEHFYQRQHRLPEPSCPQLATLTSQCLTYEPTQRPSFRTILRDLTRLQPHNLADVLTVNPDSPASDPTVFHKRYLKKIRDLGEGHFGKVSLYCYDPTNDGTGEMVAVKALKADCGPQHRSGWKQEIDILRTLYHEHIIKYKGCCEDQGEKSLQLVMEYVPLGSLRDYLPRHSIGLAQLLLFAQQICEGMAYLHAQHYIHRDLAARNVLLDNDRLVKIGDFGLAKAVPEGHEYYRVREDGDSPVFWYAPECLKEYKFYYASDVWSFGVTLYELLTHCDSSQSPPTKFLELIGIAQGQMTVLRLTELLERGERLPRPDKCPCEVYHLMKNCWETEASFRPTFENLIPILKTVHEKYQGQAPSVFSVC
Sequence of NT-3 growth factor receptor (Homo sapiens) (Q16288 32-839 limits assumed): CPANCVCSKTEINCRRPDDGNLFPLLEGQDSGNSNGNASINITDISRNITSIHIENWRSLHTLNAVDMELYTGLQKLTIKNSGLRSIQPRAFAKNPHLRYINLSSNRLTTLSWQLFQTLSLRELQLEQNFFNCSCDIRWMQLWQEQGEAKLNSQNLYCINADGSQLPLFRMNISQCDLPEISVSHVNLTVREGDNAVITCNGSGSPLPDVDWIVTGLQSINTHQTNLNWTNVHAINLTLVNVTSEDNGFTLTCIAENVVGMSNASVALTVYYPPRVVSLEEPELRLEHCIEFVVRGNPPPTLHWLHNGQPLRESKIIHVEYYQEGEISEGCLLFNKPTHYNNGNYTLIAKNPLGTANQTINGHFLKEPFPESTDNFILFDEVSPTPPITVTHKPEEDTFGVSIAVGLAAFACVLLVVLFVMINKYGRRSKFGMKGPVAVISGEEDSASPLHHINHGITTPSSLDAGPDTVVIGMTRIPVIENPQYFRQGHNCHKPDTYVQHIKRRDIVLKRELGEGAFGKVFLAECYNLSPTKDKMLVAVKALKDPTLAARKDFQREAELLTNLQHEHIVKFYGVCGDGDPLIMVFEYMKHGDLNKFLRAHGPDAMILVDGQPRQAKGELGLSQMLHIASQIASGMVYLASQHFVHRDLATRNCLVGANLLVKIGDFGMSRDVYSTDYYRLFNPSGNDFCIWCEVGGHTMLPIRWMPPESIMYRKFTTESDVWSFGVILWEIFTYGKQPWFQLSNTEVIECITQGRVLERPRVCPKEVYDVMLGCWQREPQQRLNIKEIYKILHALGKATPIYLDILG

As usually defined, the inhibition is the drop in the measured response relative to a control, in per cent. As for `NCc1ccc(-n2c(-c3nonc3N)nc3cnccc32)cc1`, the inhibition stood at 2.81% in [1]; 3.11% in assay [2]; 1.99% in assay [3]; 3.14% in [4]; 2.31% in [5]; 1.78% in assay [6]. Further, the inhibition in [7] was 3.57%; in assay [8], -7.21%; in assay [9], 10.1%; in assay [10], 3.62%; in [11] it was 8.79%; in [12], 3.64%. For the same compound, the inhibition in assay [13] was determined as 12.4%; in [14] it was 3.83%; in assay [15] it was 18.8%; in assay [16] it was 8.16%; in [17] it was 24.2%; in assay [18], 3.62%. In addition, the inhibition turned out to be 18.2% in assay [19] and 10.1% in assay [20].

Regarding `N#Cc1ccc(Oc2nccc(-c3c(-c4ccc(F)cc4)ncn3C3CCNCC3)n2)cc1`, the inhibition in assay [1] is 0.26%; in [2] it was 2.91%; in assay [3] it was 4.54%; in [4], 2.17%; in assay [5], 3.17%; in [6], -0.35%. Also, the inhibition in [7] is 1.69%; in [8] it was -3.12%; in assay [9], 8.89%; in [10], 3.21%; in assay [11], 4.78%; in [12], 3.58%. Further, the inhibition in assay [13] amounted to 5.49%; in assay [14] it was 0.14%; in assay [15] it was 3.86%; in assay [16] it was 6.19%; in assay [17] it was 8.89%; in [18] it was 0.91%. The inhibition in [19] came to 4.07%; in assay [20], 3.8%.

Consider `Fc1ccc(-c2ncn(C3CCNCC3)c2-c2ccnc(Oc3ccc(Oc4ccccc4)cc3)n2)cc1`, for which the inhibition amounted to 5.66% in [1]; 2.54% in [2]; 2.27% in assay [3]; 2.44% in [4]; 1.66% in [5]; 8.91% in assay [6]. The inhibition in [7] was 5.95%; in assay [8], -1.07%; in [9] it was 7.56%; in [10], 2.89%; in [11], 0.96%; in assay [12] it was 4.04%. Further, the inhibition in [13] came to 3.66%; in assay [14], 0.06%; in [15], 0.55%; in assay [16], 5.52%; in [17], 6.96%; in [18] it was 2.54%. In addition, the inhibition in assay [19] is 9.5%; in [20], 4.44%.

As to `NC(=O)c1cc(-c2ccncc2)cc(-c2ccccc2)c1N`, the inhibition in assay [1] is 1.84%; in [2] it was 2.94%; in assay [3] it was 3.86%; in [4], 3.19%; in assay [5] it was 4.68%; in [6], 45%. Further, the inhibition in assay [7] was 76.1%; in assay [8] it was -3.77%; in [9], 10.8%; in [10] it was 2.73%; in assay [11], 6.63%; in assay [12], 3.91%. Moreover, the inhibition in assay [13] was found to be 4.94%; in assay [14] it was 1.71%; in assay [15], 5.08%; in [16] it was 6.67%; in assay [17] it was 9.99%; in [18], 0.27%. The inhibition was found to be 0.97% in assay [19] and 11.9% in assay [20].

The values above are taken from ChEMBL document CHEMBL1961873, “Compounds: GSK PKIS; Assays: Nanosyn kinase panel” (2012).
